# From PubChem BioAssay (NCATS)
# Where “and” joins values, the source holds several entries; their conditions need not be identical. Identical values can stand only once. Records with an inconclusive call do not appear. A structure can be active in one record and inactive in another. Unmarked numbers belong to inactive results. Calls of active or inactive are those of the source. Unless noted, calls follow the shape of the dose curve; as a rule, active = well fitted curve in the direction sought with a large enough effect; inconclusive = small, poorly fitted or top-dose-only effect, or another doubt; inactive = no such curve, though single readings can be large; an effect the other way counts as inactive or inconclusive.
# What was measured:
# [1] = target: Cellular tumor antigen p53 (Homo sapiens) (UniProt P04637); experiment: Primary qHTS for small molecule compounds that upregulate eGFP-tagged delta133p53alpha (in N-terminal) cells. (AID 2060322); conditions: NCI-H358 eGFP-delta133p53alpha fluorescence, 24 h; activation: active compounds read high; also: nearly all actives have a fitted effect of over 75% in size; also: potency is read from the fitted curve at half-maximal effect;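 as to activation: cells pre-induced with doxycycline then dosed without doxycycline; series mostly up to about 56 µM; 0% = DMSO vehicle and 100% = reference activator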
# How it was run: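 NCI-H358 cells pre-induced 24 h with 10 ng/ml doxycycline for eGFP-delta133p53alpha, plated dox-free and exposed 24 h at 37C to titrated compounds. Fixed, Hoechst-stained; gated GFP peak intensity by laser scanning cytometry, normalized to DMSO (0%) and 57.5 uM 5-azacytidine (100%).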
# [2] = target: Aldehyde dehydrogenase, mitochondrial (Homo sapiens) (UniProt P05091); experiment: qHTS for Inhibitors of the Aldehyde Dehydrogenase Family (ALDH2) Validation screens (AID 2061302; active = well fitted inhibition curve with a large enough effect; title and protocol of this record describe different tests; also: potency is read from the fitted curve at half-maximal effect)
# [3] = target: Aldehyde dehydrogenase, mitochondrial (Homo sapiens) (UniProt P05091); experiment: qHTS for Inhibitors of the Aldehyde Dehydrogenase Family (ALDH2) Confirmatory screens (AID 2061303; active = well fitted inhibition curve with a large enough effect; title and protocol of this record describe different tests; also: % is scaled to controls: 0 for no effect and ±100 for the full control effect; nearly all actives have a fitted effect of over 45% in size)
# [4] = qHTS for Inhibitors of the Aldehyde Dehydrogenase Family (ALDH1A2, ALDH1A3, ALDH2, ALDH3A1) (AID 2061307); also: % is scaled to controls: 0 for no effect and ±100 for the full control effect; nearly all actives have a fitted effect of over 50% in size
# [5] = target: Retinaldehyde dehydrogenase 3 (Homo sapiens) (UniProt P47895); experiment: qHTS for Inhibitors of the Aldehyde Dehydrogenase Family (ALDH1A3) Confirmatory screens (AID 2061311); also: nearly all actives have a fitted effect of over 60% in size
# [6] = target: Retinal dehydrogenase 2 (Homo sapiens) (UniProt O94788); experiment: qHTS for Inhibitors of the Aldehyde Dehydrogenase Family (ALDH1A2) Confirmation screens (AID 2061314); also: % is scaled to controls: 0 for no effect and ±100 for the full control effect; nearly all actives have a fitted effect of over 65% in size
# [7] = target: Aldehyde dehydrogenase 1A1 (Homo sapiens) (UniProt P00352); experiment: qHTS for Inhibitors of the Aldehyde Dehydrogenase Family (ALDH1A1) Confirmatory screens (AID 2061316); also: nearly all actives have a fitted effect of over 65% in size
# [8] = target: Cellular tumor antigen p53 (Homo sapiens) (UniProt P04637); experiment: Primary qHTS for small molecule compounds that upregulate eGFP-tagged delta133p53alpha (in C-terminal) cells. (AID 2060324); also: potency is read from the fitted curve at half-maximal effect
# How it was run: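 Read-out: gated-cell GFP peak intensity (laser scanning cytometer), plate-normalized with DMSO as 0% activity, after 24 h compound exposure at 37C. Cells were C-terminal eGFP-tagged delta133p53alpha NCI-H358, doxycycline-induced (100 ng/ml, 24 h) before plating.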
# [9] = BET inhibitor-based combinations targeting novel dependencies in MECOM-rearranged (r) AML: SET-2 cell line (AID 2202231); conditions: SET-2 AML cells viability, CellTiter-Glo luminescence, 48 h; viability: active compounds read low, concentration not given here; also: nearly all actives have a fitted effect of over 35% in size; also: potency is read from the fitted curve at half-maximal effect;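 as to viability: plate controls were DMSO treated cells for no effect and wells without cells for full effect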
# How it was run: (§1)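 Readout: CellTiter-Glo luminescence. Exposure: 48 h, 11 concentrations, 500 cells/well. Metric: AUC and within-line Z-AUC after DMSO/empty-well normalization.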
# [10] = BET inhibitor-based combinations targeting novel dependencies in MECOM-rearranged (r) AML: OCI-AML3 cell line (AID 2202232); conditions: Potency: OCI-AML3 viability; also: nearly all actives have a fitted effect of over 35% in size; also: potency is read from the fitted curve at half-maximal effect
# How it was run: as §1
# [11] = BET inhibitor-based combinations targeting novel dependencies in MECOM-rearranged (r) AML: MV-4-11 cell line (AID 2202233); also: potency is read from the fitted curve at half-maximal effect; nearly all actives have a fitted effect of over 45% in size
# How it was run: (§2)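 Seeding density was 500 cells/well, and drug exposure lasted 48 hr under standard culture conditions. Read-out used CellTiter-Glo reagent with a 15 min room-temperature incubation before luminescence measurement; AUC and Z-AUC summarize the normalized responses.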
# [12] = BET inhibitor-based combinations targeting novel dependencies in MECOM-rearranged (r) AML: HNT-34 cell line (AID 2202234); also: nearly all actives have a fitted effect of over 35% in size; also: potency is read from the fitted curve at half-maximal effect
# How it was run: as §2
# [13] = BET inhibitor-based combinations targeting novel dependencies in MECOM-rearranged (r) AML: UCSD-AML1 cell line (AID 2202235); also: nearly all actives have a fitted effect of over 40% in size; also: potency is read from the fitted curve at half-maximal effect
# How it was run: as §2
# [14] = BET inhibitor-based combinations targeting novel dependencies in MECOM-rearranged (r) AML: AML-191 cell line (AID 2202236; also: nearly all actives have a fitted effect of over 35% in size; also: potency is read from the fitted curve at half-maximal effect)
# How it was run: as §1
# [15] = BET inhibitor-based combinations targeting novel dependencies in MECOM-rearranged (r) AML: AML-194 cell line (AID 2202237; also: nearly all actives have a fitted effect of over 40% in size; also: potency is read from the fitted curve at half-maximal effect)
# How it was run: as §1
# [16] = target: Retinaldehyde dehydrogenase 3 (Homo sapiens) (UniProt P47895); experiment: qHTS for Inhibitors of the Aldehyde Dehydrogenase Family (ALDH1A3) Validation screen (AID 2061312); also: % is scaled to controls: 0 for no effect and ±100 for the full control effect; nearly all actives have a fitted effect of over 45% in size
# [17] = target: Aldehyde dehydrogenase, mitochondrial (Homo sapiens) (UniProt P05091); experiment: qHTS for Inhibitors of the Aldehyde Dehydrogenase Family (ALDH2) Primary screen (AID 2061308);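 also: plate controls were vehicle for no effect and reference inhibitor for full effect; nearly all actives have a fitted effect of over 55% in size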
# [18] = target: Retinaldehyde dehydrogenase 3 (Homo sapiens) (UniProt P47895); experiment: qHTS for Inhibitors of the Aldehyde Dehydrogenase Family (ALDH1A3) Primary screen (AID 2061315);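 also: plate controls were DMSO vehicle for no effect and reference inhibitor for full effect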
# Chain of Cellular tumor antigen p53 (Homo sapiens) (P04637 whole entry, looked up): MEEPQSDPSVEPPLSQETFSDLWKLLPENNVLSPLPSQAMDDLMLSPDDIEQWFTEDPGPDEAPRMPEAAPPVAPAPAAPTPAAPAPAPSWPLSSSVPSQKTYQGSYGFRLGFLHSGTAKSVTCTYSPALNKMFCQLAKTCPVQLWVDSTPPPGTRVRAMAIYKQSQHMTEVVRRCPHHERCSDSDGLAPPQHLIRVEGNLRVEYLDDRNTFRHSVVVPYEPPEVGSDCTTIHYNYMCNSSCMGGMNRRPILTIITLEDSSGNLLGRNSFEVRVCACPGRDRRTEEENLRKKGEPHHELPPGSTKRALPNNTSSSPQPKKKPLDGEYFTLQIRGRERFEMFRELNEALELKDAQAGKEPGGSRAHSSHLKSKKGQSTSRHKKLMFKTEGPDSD
smiles,measurement,setting,value
CC(C)OC(=O)c1cc2c(OCC(O)CNC(C)(C)C)cccc2[nH]1 (stereo not given),activation,[1],20.9%
COCC(=O)O[C@]1(CCN(C)CCCc2nc3ccccc3[nH]2)CCc2cc(F)ccc2[C@@H]1C(C)C,Potency,[1],21.9 µM (active)
same,activation,[1],29.4%
same,Potency,[2],inactive
same,Potency,[3],inactive
same,Potency,[4],inactive
same,Potency,[5],inactive
same,Potency,[6],inactive
same,Potency,[7],inactive
Cc1cc(-c2ccccc2)nnc1NCCN1CCOCC1,activation,[1],16.4%
CCN(CC)CC(=O)Oc1ccc(NC(C)=O)cc1,activation,[1],-5.08%
Cn1c(=O)c2c(ncn2CC(=O)O)n(C)c1=O,activation,[1],1.69%
CCN(CC)CCOc1ccc(Nc2ncc3cc(-c4c(Cl)cccc4Cl)c(=O)n(C)c3n2)cc1,Potency,[1],5.44 µM (active)
same,activation,[1],-1.41%
same,Potency,[8],26.9 µM (active)
same,Potency,[2],inactive
same,Potency,[3],inactive
same,Potency,[4],inactive
same,Potency,[5],inactive
same,Potency,[7],inactive
same,Potency,[9],3.72 µM (active)
same,Potency,[10],2.63 µM (active)
same,Potency,[11],0.59 µM (active)
same,Potency,[12],0.0295 µM (active)
same,Potency,[13],2.95 µM (active)
same,Potency,[14],2.35 µM (active)
same,Potency,[15],2.95 µM (active)
CCCOC(=O)c1ccc(O)cc1,activation,[1],-10%
Oc1ccc(C(O)CNCCCCCCNCC(O)c2ccc(O)c(O)c2)cc1O (stereo not given),activation,[1],2.82%
CN1C[C@H](C(=O)N[C@]2(C)O[C@@]3(O)[C@@H]4CCCN4C(=O)[C@H](Cc4ccccc4)N3C2=O)C[C@@H]2c3cccc4[nH]cc(c34)C[C@H]21,Potency,[1],24.6 µM (active)
same,activation,[1],7.67%
same,Potency,[2],inactive
CCN(CCCc1ccccc1)CCCc1ccccc1,activation,[1],-1.67%
Cc1ccc(N)cc1O,Potency,[1],28.2 µM (active)
O=C(NCCCN1CCOCC1)c1ccc(Cl)cc1,activation,[1],-23.2%
CCCCCN(CCCOC)C(=O)C(CCC(=O)O)NC(=O)c1ccc(Cl)c(Cl)c1 (stereo not given),activation,[1],-18.6%
CCOC(=O)Nc1ccc(NCc2ccc(F)cc2)nc1N,Potency,[1],2.19 µM (active)
same,activation,[1],-4.52% and 42.2%
same,Potency,[8],13.5 µM (active)
same,Potency,[2],5.01 µM (active)
same,viability,[9],107%
same,Potency,[12],inactive
same,Potency,[13],inactive
same,Potency,[14],inactive
same,Potency,[15],inactive
Oc1cccc(O)c1,activation,[1],-16.4%
CC(C)(O)CC[C@@H](O)[C@](C)(O)[C@H]1CC[C@@]2(O)C3=CC(=O)[C@@H]4C[C@@H](O)[C@@H](O)C[C@]4(C)[C@@H]3CC[C@]12C,activation,[1],-14.8%
CC(C)(C)CC(C)(C)c1ccc(O)c(-n2nc3ccccc3n2)c1,activation,[1],-0.565%
CC(C)CCOC(=O)c1ccc(N(C)C)cc1,activation,[1],6.69%
CCN(CC)CCOC(=O)C1(c2ccccc2)CCCC1,activation,[1],3.35%
OC1(c2ccccc2)CCNCC1,activation,[1],0.565%
COc1ccc(-n2nc(CCC(=O)N(C)O)cc2-c2ccc(Cl)cc2)cc1,activation,[1],-8.47%
COCCOC(=O)C1=C(C)NC(C)=C(C(=O)OC(C)C)C1c1cccc([N+](=O)[O-])c1 (stereo not given),Potency,[1],6.92 µM (active)
same,activation,[1],-10.6%
same,Potency,[8],inactive
same,Potency,[2],inactive
same,Potency,[16],inactive
O=C(C=Cc1c(C(=O)O)[nH]c2cc(Cl)cc(Cl)c12)Nc1ccccc1,activation,[1],33.2%
O=[N+]([O-])c1ccc(/C=N\O)o1,activation,[1],11.9%
CCCCN(CCCC)CCCOC(=O)c1ccc(N)cc1,activation,[1],-2.51%
CC=CCC=CCCC(=O)[C@H]1O[C@@H]1C(N)=O,activation,[1],-3.35%
COc1cc(C(=O)N2CCCCCCC2)cc(OC)c1OC,activation,[1],-6.21%
COc1ccc2cc(C=O)ccc2c1,activation,[1],-1.69%
O=C(/C=C/c1ccc(O)c(O)c1)O[C@@H]1C[C@@](OC(=O)/C=C/c2ccc(O)c(O)c2)(C(=O)O)C[C@@H](O)[C@@H]1O,activation,[1],11.9%
CC(C)COCC(CN(Cc1ccccc1)c1ccccc1)N1CCCC1 (stereo not given),Potency,[1],34.7 µM (active)
same,activation,[1],-16.2%
same,Potency,[8],inactive
same,Potency,[2],inactive
same,Potency,[16],inactive
same,Potency,[9],23.5 µM (active)
same,Potency,[10],18.6 µM (active)
same,Potency,[11],26.3 µM (active)
same,Potency,[12],16.6 µM (active)
same,Potency,[13],20.9 µM (active)
same,Potency,[15],23.5 µM (active)
COC(=O)[C@H]1[C@H]2C[C@@H]3c4[nH]c5cc(OC)ccc5c4CCN3C[C@H]2C[C@@H](OC(=O)c2cc(OC)c(OC)c(OC)c2)[C@@H]1OC,Potency,[1],27.6 µM (active)
same,activation,[1],-18%
same,Potency,[8],26.9 µM (active)
same,Potency,[2],inactive
same,Potency,[17],inactive
same,Potency,[16],inactive
same,Potency,[18],inactive
COc1ccc2ccc(=O)oc2c1CC=C(C)C,activation,[1],-15%
CS(=O)c1ccc(-c2nc(-c3ccc(F)cc3)c(-c3ccncc3)[nH]2)cc1 (stereo not given),Potency,[1],49.8 µM (active)
same,activation,[1],-3.57%
same,Potency,[17],inactive
same,Potency,[18],inactive
same,Potency,[10],inactive
same,Potency,[14],inactive
same,Potency,[15],inactive
